HT1080-NT tox = kills 2HG-producing HT-1080-NT fibrosarcoma cells; HT-1080-NT fibrosarcoma viability, CellTiter-Glo ATP luminescence, 48 h; Potency, µM (doses to about 46.1 µM), for the others: at the highest dose activity, negative = less viability, most hits filed as cytotoxic; 360,000 compounds, 1.6% hits;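 further: NT is the 2HG producing partner of a matched IDH1 knockdown line; 0% = DMSO-treated cells and -100% = media-only wells without cells; nearly all actives have a fitted effect of over 55% in size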
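HT-1080-NT fibrosarcoma cells (2HG-overproducing), 750 cells/well in RPMI with 5% FBS, dosed after 2 h and incubated 48 h at 37C. CellTiter-Glo luminescence normalized to DMSO and no-cell wells; concentration-response curves fitted and classed.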
TDP1 cell CPT = growth inhibition of DT40 Tdp1-/-;hTDP1 cells with camptothecin (screen for TDP1 inhibitors); chicken DT40 Tdp1-/-;hTDP1 cells + 20 nM CPT, ATP luminescence, 48 h; Potency, µM (series often up to 46.2 µM), without a hit: at the top dose activity change, negative = growth inhibition, most hits filed as inhibitors; 420,000 compounds, 12% hits; further: on the % scale 0 is the no-effect control and ±100 the full control effect; nearly all actives have a fitted effect of over 55% in size
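Cell growth measured by CellTiter-Glo luminescence after a minimum 48 h, 37 C compound exposure with 20 nM CPT in Tdp1-knockout DT40 cells stably expressing hTDP1, seeded 400/well; qHTS titration format.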
HT1080 IDH1KD tx = kills HT-1080 cells with IDH1 knockdown. 360,000 compounds, 2% hits. HT-1080 IDH1 knockdown viability, ATP luminescence, 48 h. Potency, µM (titrated, usually from 46.1 µM), without a hit: at the highest dose activity, negative = toxicity, actives largely listed as cytotoxic;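 further: 0% = DMSO wells and -100% = cell-free medium wells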
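IDH1KD HT-1080 cells, 750/well, RPMI + 5% FBS; compound pinned after 2 h settling; 48 h, 37 °C; CellTiter-Glo luminescence; % activity normalised to DMSO and no-cell wells; curves fitted, classed by r2 and efficacy.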
DT40 TDP1 no CPT = qHTS for Inhibitors of human tyrosyl-DNA phosphodiesterase 1 (TDP1): qHTS in cells in absence of CPT. DT40 Tdp1-/- hTDP1 cells, no CPT, ATP luminescence, 48 h. Potency, µM (highest dose often 46.2 µM), for the others: at the top dose activity change, negative = growth inhibition, actives largely listed as inhibitors. 420,000 compounds, 15% hits; further: on the % scale 0 is the no-effect control and ±100 the full control effect; nearly all actives have a fitted effect of over 55% in size
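Camptothecin absent (DMSO only). Human TDP1-complemented DT40 knockout cells, 400 cells/well, 37 °C for minimum 48 hr; ATP measured via CellTiter-Glo, 30 min dark incubation, luminescence.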
TGFb inhibitor = inhibitors of TGF-b signaling | HepG2 CAGA-GFP TGF-b/SMAD3 reporter, GFP fluorescence, 18 h; TGF-beta stimulated, 500 pg/mL final | Potency, µM (doses to about 46.1 µM), for inactives: at the top dose activity, negative = inhibition, hits mostly inhibitors | 410,000 compounds, 1.2% hits; further: on the % scale 0 is the no-effect control and ±100 the full control effect; nearly all actives have a fitted effect of over 65% in size
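Using HEPG2 CAGA-GFP reporter cells at 1000 cells/well, we pinned test compounds, stimulated with recombinant TGF-beta (500 pg/mL final) and measured total well GFP after 18 h.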
HepG2 tox = kills HepG2 cells in TGF-b inhibitor counter-screen | HepG2 CAGA-GFP viability, ATP luminescence, 18 h | Potency, µM (doses to about 46.1 µM), without a hit: at the highest dose activity change, negative = cytotoxicity, actives largely listed as cytotoxic | 410,000 compounds, 0.76% hits | AID 588856
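CellTiter-Glo luminescence gave cytotoxicity after 18 hours at 37 degrees C. The cells were HepG2 CAGA-GFP in 1% FBS DMEM, stimulated with 500 pg/mL TGF-beta after compound addition. %Activity was normalised to no-cell wells (complete cell-killing) and DMSO (no toxicity), and curves were fitted and classified.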
An asterisk follows results filed as active. Shown are actives, neighbours in structure and some others; about 17% of the full set was active somewhere. The call rests on the fitted dose curve; in most records, active means well fitted curve in the direction sought with a large enough effect; inconclusive means small, poorly fitted or top-dose-only effect, or another doubt; inactive means no such curve, though single readings can be large; an effect the other way counts as inactive or inconclusive. Potency means the concentration at half of the fitted maximal effect.

What do the screens show for `CSc1ccccc1C(=O)N1CCC2(CC1)CC(=O)c1ccccc1O2`?
HT1080-NT tox: 4.2%; TDP1 cell CPT: inconclusive; HT1080 IDH1KD tx: 11.5%; DT40 TDP1 no CPT: inconclusive; TGFb inhibitor: -14.0%; HepG2 tox: -19.7%

What do the screens show for `CCCCn1c(C)csc1=Nc1cccnc1`?
HT1080-NT tox: 5.9%; TDP1 cell CPT: inconclusive; HT1080 IDH1KD tx: 0.0%; DT40 TDP1 no CPT: inconclusive; TGFb inhibitor: -5.1%; HepG2 tox: -14.1%

Results for Nc1c(C(=O)Nc2ccccc2F)sc2nc3c(cc12)CCCCCC3 ?
TDP1 cell CPT: 2.59µM*; DT40 TDP1 no CPT: 3.66µM*; TGFb inhibitor: -0.4%; HepG2 tox: 7.1%

How did Cc1ccccc1-c1cnc(C(O)c2ccc(C(C)(C)C)cc2)[nH]1 (configuration not stated) do in these assays?
HT1080-NT tox: inconclusive; TDP1 cell CPT: inconclusive; HT1080 IDH1KD tx: inconclusive; DT40 TDP1 no CPT: inconclusive; TGFb inhibitor: inconclusive; HepG2 tox: -40.2%

How did CC(=O)C(C(C)=O)C(NC(=O)c1cccnc1)(C(F)(F)F)C(F)(F)F do in these assays?
HT1080-NT tox: -4.0%; TDP1 cell CPT: 7.31µM*; HT1080 IDH1KD tx: -0.7%; DT40 TDP1 no CPT: 11.6µM*; TGFb inhibitor: inconclusive; HepG2 tox: -42.6%

Results for Cc1ccc(Cl)cc1N1CCN(CCCNc2ncnc3onc(-c4ccc(F)cc4)c23)CC1 ?
TDP1 cell CPT: 14.6µM*; DT40 TDP1 no CPT: 18.4µM*; TGFb inhibitor: 3.6%; HepG2 tox: 7.4%

Results for Cc1ccc(Cl)cc1N1CCN(c2ncnc3onc(-c4ccc(F)cc4)c23)CC1 ?
TDP1 cell CPT: -0.5%; DT40 TDP1 no CPT: -6.7%; TGFb inhibitor: -0.5%; HepG2 tox: 24.0%

Results for COc1ccccc1N1CCN(C(=O)c2cc(-c3ccc4c(c3)OCO4)on2)CC1 ?
HT1080-NT tox: 1.7%; TDP1 cell CPT: -18.9%; HT1080 IDH1KD tx: -5.3%; DT40 TDP1 no CPT: inconclusive; TGFb inhibitor: -38.2%; HepG2 tox: -1.4%

What do the screens show for `Cc1ccccc1OC1(C)CCN(Cc2ccc3ccccc3c2)C1` (configuration not stated)?
HT1080-NT tox: -8.5%; TDP1 cell CPT: inconclusive; HT1080 IDH1KD tx: -4.3%; DT40 TDP1 no CPT: 16.4µM*; TGFb inhibitor: -11.9%; HepG2 tox: -34.2%

How did COc1ccccc1C(=O)NC(=O)COC(=O)c1cnc(C)cn1 do in these assays?
HT1080-NT tox: -7.2%; TDP1 cell CPT: 1.4%; HT1080 IDH1KD tx: -2.1%; DT40 TDP1 no CPT: 0.2%; TGFb inhibitor: 14.3%; HepG2 tox: -9.6%

How did CC1(C(=O)NCc2cccc3ccccc23)CCN1Cc1cccc2c1OCO2 (configuration not stated) do in these assays?
HT1080-NT tox: inconclusive; TDP1 cell CPT: 23.1µM*; HT1080 IDH1KD tx: inconclusive; DT40 TDP1 no CPT: 14.6µM*; TGFb inhibitor: inconclusive; HepG2 tox: -40.4%

Results for COc1ccc(C(c2nnnn2CC2CCCO2)N2CCC(C(N)=O)CC2)cc1 (configuration not stated) ?
HT1080-NT tox: 11.6%; TDP1 cell CPT: 0.0%; HT1080 IDH1KD tx: 18.5%; DT40 TDP1 no CPT: -23.2%; TGFb inhibitor: 0.0%; HepG2 tox: -0.4%

Results for CCOc1cc(N2CCOCC2)c(OCC)cc1NC(=O)COC(=O)CCOc1cc(C)ccc1C ?
HT1080-NT tox: -7.8%; TDP1 cell CPT: inconclusive; HT1080 IDH1KD tx: -4.6%; DT40 TDP1 no CPT: 23.1µM*; TGFb inhibitor: -7.2%; HepG2 tox: -26.0%
